Paper PMC5540273 (PLoS ONE, 2017)

How the values were obtained:
Details in all cases: concentration: 1 μM, replicates: in singlicate; n = 1
[1] = test system: MAP3K3
[2] = test system: MAP3K4
[3] = test system: MAP4K2
[4] = test system: MAP4K3
[5] = test system: MAP4K4
[6] = test system: MAP4K5
[7] = test system: MAPKAPK2
[8] = test system: MAPKAPK5
[9] = test system: MARK1
[10] = test system: MARK2
[11] = test system: MARK3
[12] = test system: MARK4
[13] = test system: MAST1
[14] = test system: T1, MEK1
T1 construct: gene MAP2K1

[15] = test system: T2, MEK2
T2 construct: gene MAP2K2

[16] = test system: T3, MEK3
T3 construct: gene MAP2K3

[17] = test system: T4, MEK4
T4 construct: gene MAP2K4

[18] = test system: T5, MEK5
T5 construct: gene MAP2K5

[19] = test system: T6, MEK6
T6 construct: gene MAP2K6

[20] = test system: MELK
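Also: KINOMEscan kinase panel screen.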

Row | Structure (SMILES) | %Inh [1] | %Inh [2] | %Inh [3] | %Inh [4] | %Inh [5] | %Inh [6] | %Inh [7] | %Inh [8] | %Inh [9] | %Inh [10] | %Inh [11] | %Inh [12] | %Inh [13] | %Inh [14] | %Inh [15] | %Inh [16] | %Inh [17] | %Inh [18] | %Inh [19] | %Inh [20]
1 | Oc1ccc2ncnc(Nc3ccc(OCc4ccccc4)cc3)c2c1 [GI262866] | 0% | 2% | 0% | 11% | 4% | 0% | 16% | 0% | 0% | 0% | 22% | 0% | 0% | 18% | 2% | 0% | 11% | 99.1% | 0% | 0%
2 | COc1cc2ncnc(Nc3ccc(OCc4ccccc4Br)c(Cl)c3)c2cc1OC.Cl [GI261590] | 0% | 0% | 0% | 11% | 0% | 17% | 15% | 0% | 29% | 0% | 1% | 11% | 0% | 19% | 13% | 0% | 0% | 98.9% | 0% | 0%
3 | CNc1nccc(-c2c(-c3ccc(F)cc3)ncn2C2CCN(C)CC2)n1 [SB-222903] | 0% | 0% | 0% | 0% | 0% | 0% | 0% | 0% | 0% | 0% | 18% | 16% | 10% | 8% | 26% | 1% | 0% | 37% | 0% | 0%
4 | Cn1ccc2ncnc(Oc3ccc(NC(=O)Nc4cccnc4)c(Cl)c3)c21 | 0% | 2% | 0% | 0% | 0% | 0% | 0% | 0% | 0% | 0% | 0% | 4% | 0% | 0% | 0% | 0% | 0% | 5% | 0% | 10%
5 | Cc1cc(N2CCC(NS(=O)(=O)c3ccc(F)cc3)CC2)nc(Nc2cccc(C#N)c2)n1.O=C(O)C(F)(F)F [GSK1653537] | 0% | 40% | 0% | 0% | 5% | 3% | 23% | 0% | 0% | 0% | 0% | 9% | 0% | 0% | 0% | 0% | 78% | 19% | 62% | 5%
6 | CC(=O)Nc1n[nH]c2ncc(-c3ccccc3)cc12 [SB-548492] | 37% | 11% | 25% | 0% | 0% | 4% | 5% | 8% | 11% | 5% | 0% | 8% | 42% | 23% | 35% | 19% | 21% | 87% | 0% | 21%
7 | COc1cc2c(Nc3cccc(NC(=O)c4ccccc4)c3)ncnc2cc1OCCCN1CCOCC1 [GSK223810] | 0% | 18% | 0% | 9% | 0% | 43% | 5% | 0% | 11% | 0% | 0% | 22% | 0% | 0% | 3% | 7% | 4% | 80% | 0% | 15%
8 | CCc1nc(-c2cccc(N(C)S(=O)(=O)c3ccccc3)c2)c(-c2ccnc(Nc3ccc(N4CCN(C(C)=O)CC4)nc3)n2)s1 [GSK1645895] | 0% | 18% | 0% | 0% | 0% | 17% | 0% | 0% | 0% | 4% | 0% | 0% | 0% | 0% | 3% | 3% | 0% | 99.9% | 24% | 0%
9 | Clc1cccc(-c2nc(Nc3ccncc3)c3ccccc3n2)c1 [GW873004] | 20% | 23% | 0% | 0% | 17% | 3% | 0% | 0% | 0% | 0% | 32% | 23% | 53% | 10% | 21% | 0% | 0% | 14% | 0% | 31%
10 | C[C@@H]1CCN(C(=O)CO)C[C@@H]1N(C)c1ncnc2[nH]ccc12 | 7% | 5% | 0% | 0% | 0% | 0% | 0% | 0% | 0% | 0% | 0% | 0% | 5% | 0% | 0% | 0% | 0% | 12% | 3% | 0%
11 | Cc1ccc(C)c(NC(=O)NCCNc2ccnc(Nc3ccc(F)cc3)n2)c1 [GSK1379878] | 0% | 0% | 0% | 0% | 0% | 0% | 0% | 0% | 0% | 0% | 0% | 9% | 0% | 0% | 0% | 11% | 0% | 43% | 0% | 4%
